# According to PubChem BioAssay:
# Several values for one entry are separate records, joined by “and”; a condition that tells them apart may be missing. Equal values may be shown once. Activity calls are given as the source filed them. Unless noted, no stated cut-off is given here; in the data, active means inhibition above about 80%; inactive means the rest.
# How the values were obtained:
# [1] = LFS_MB_P medulloblastoma growth inhibition, cell-based, chromothripsis tumors, cisplatin or BGB combos (AID 1671449); conditions: LFS_MB_P medulloblastoma cells;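 further: cells exposed for 96 hours; 0% = vehicle DMSO and 100% = killing by high DMSO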
# [2] = HDN33 neuroblastoma growth inhibition, cell-based, chromothripsis tumors, cisplatin or BGB combos (AID 1671450); conditions: HDN33 neuroblastoma cells, stronger effect = higher value;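 further: cells exposed to compound for four days; 0% = vehicle DMSO and 100% = cell killing by high DMSO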
# [3] = ICB984 medulloblastoma cell growth inhibition, synergistic combos for chromothripsis tumors, cisplatin or BGB combos (AID 1671451; call rule not given here;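 further: cells exposed for 96 hours before readout; 0% = vehicle DMSO and 100% = killing by high DMSO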); conditions: ICB984 medulloblastoma cells, drug combinations, stronger effect = higher value
# [4] = LFS_MB_1R medulloblastoma cell growth inhibition, synergistic combos for chromothripsis tumors, cisplatin or BGB combos (AID 1671452); conditions: LFS_MB_1R medulloblastoma cells, stronger effect = higher value;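 further: cells exposed for 96 hours before readout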
# [5] = HTB85 osteosarcoma cell growth inhibition, synergistic combos for chromothripsis tumors, BGB or cisplatin IC20 combos (AID 1671453); conditions: HTB85 osteosarcoma cells, drug combinations, stronger effect = higher value;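 further: cells exposed for 96 hours before readout; 0% = vehicle DMSO and 100% = high DMSO killing control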
# [6] = CRL2098 osteosarcoma cell growth inhibition, synergistic combos for chromothripsis tumors, BGB or cisplatin IC20 combos (AID 1671454); conditions: CRL2098 osteosarcoma cells, drug combinations, stronger effect = higher value;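 further: cells exposed for 96 h before readout; 0% = vehicle DMSO and 100% = killing by high DMSO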
# [7] = HD-MB03 medulloblastoma cell growth inhibition, synergistic combos for chromothripsis tumors, BGB or cisplatin IC20 combos (AID 1671455; in the data active means inhibition above about 83%;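 further: 0% = vehicle DMSO and 100% = high DMSO as cytotoxic control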); conditions: HD-MB03 medulloblastoma cells, stronger effect = higher value
# [8] = UWB1.289 ovarian carcinoma cell growth inhibition, synergistic combos for chromothripsis tumors, BGB or cisplatin combos (AID 1671456); conditions: UWB1.289 ovarian carcinoma cells, stronger effect = higher value;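 further: cells exposed to compound for four days; 0% = vehicle DMSO and 100% = killing by high DMSO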
# [9] = LFS_MB_2R medulloblastoma cell growth inhibition, synergistic combos for chromothripsis tumors, cisplatin combos (AID 1671457); conditions: LFS_MB_2R medulloblastoma cells, stronger effect = higher value;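 further: cells exposed to compound for four days before readout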
# [10] = MDA-MB-436 breast carcinoma cell growth inhibition, synergistic combos for chromothripsis tumors, BGB or cisplatin combos (AID 1671458; call rule not given here;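 further: cells exposed for 96 hours; 0% = vehicle DMSO and 100% = killing by high DMSO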); conditions: MDA-MB-436 breast carcinoma growth inhibition, drug combinations, stronger effect = higher value
# [11] = UWB1.289_BRCA1 ovarian cancer growth, cell-based, BGB or cisplatin combinations (AID 1671459); conditions: UWB1.289 BRCA1 ovarian carcinoma, drug combinations, stronger effect = higher value
# [12] = human astrocyte viability loss, single and combined drugs, cytotoxicity control for chromothriptic childhood tumor combination screen, cell-based, BGB or cisplatin IC20 combos (AID 1671460); conditions: Human astrocytes, drug combinations, stronger effect = higher value;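 further: cells exposed to compounds for 96 hours before viability readout; 0% = vehicle and 100% = killing control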
# [13] = growth inhibition of BT084 medulloblastoma cells, cell-based, ICGC_MB145, cisplatin and BGB IC40 combos (AID 1671461); conditions: drug combinations, stronger effect = higher value;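 further: cells exposed to drugs for 96 hours; 0% = vehicle DMSO and 100% = high DMSO full killing control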
# [14] = growth inhibition of RCMB18 medulloblastoma cells, cell-based, cisplatin and BGB IC40 combos (AID 1671462); conditions: stronger effect = higher value;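 further: cells exposed to compound for four days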
# [15] = growth inhibition of CRL1545 osteosarcoma cells, cell-based, cisplatin and BGB IC20 combos (AID 1671464); conditions: stronger effect = higher value;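 further: cells exposed to compound for 96 hours before readout; 0% = vehicle DMSO and 100% = high DMSO killing control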
# [16] = at 0.5 µM, stronger effect = higher value
# [17] = measured here: combination with BGB IC20, at 0.005 µM
# [18] = measured here: combination with BGB IC40, at 0.005 µM
# [19] = measured here: combination with BGB IC40, at 0.05 µM
# [20] = measured here: combination with cisplatin, at 0.5 µM, stronger effect = higher value
# [21] = measured here: combination with cisplatin, at 5 µM, stronger effect = higher value
# [22] = measured here: with BGB IC20 combination, at 0.5 µM
# [23] = measured here: with cisplatin IC20 combination, at 0.5 µM
# [24] = measured here: 5 uM single agent, at 5 µM
# [25] = measured here: combination with cisplatin, at 0.5 µM
# [26] = measured here: combination with cisplatin, at 5 µM
# [27] = measured here: with BGB IC20, at 0.5 µM
# [28] = measured here: with BGB IC20, at 5 µM
# [29] = measured here: with cisplatin IC20, at 0.5 µM
# [30] = measured here: with cisplatin IC20, at 5 µM
# [31] = measured here: combination with BGB at IC20, at 0.5 µM
# [32] = measured here: combination with cisplatin at IC20, at 0.5 µM
# [33] = measured here: combo with BGB at IC20, at 0.5 µM
# [34] = measured here: combo with cisplatin at IC20, at 0.5 µM
# [35] = measured here: inhibition with BGB combination, at 0.05 µM
# [36] = measured here: inhibition with cisplatin combination, at 0.05 µM
# [37] = measured here: BGB combination, at 0.5 µM
# [38] = measured here: BGB combination, at 5 µM
# [39] = measured here: cisplatin combination, at 0.5 µM
# [40] = measured here: cisplatin combination, at 5 µM
# [41] = BGB combination, concentration series, at 5 µM
# [42] = cisplatin combination, concentration series, at 5 µM
# [43] = measured here: combo with BGB IC20, at 0.5 µM
# [44] = measured here: combo with cisplatin IC20, at 0.5 µM
# [45] = cisplatin combination, at 0.5 µM
# [46] = measured here: BGB IC40 combination 0.05 uM, at 0.05 µM
# [47] = measured here: BGB IC40 combination, at 0.05 µM
compound,measurement,setting,value
Nc1ccccc1NC(=O)c1cnccn1,inhibition,[1]; [16],-12.4% (inactive)
same,inhibition,[1]; [17],-41.6%
same,inhibition,[1]; [18],85.5%
same,inhibition,[1]; [19],-7.35%
same,inhibition,[1]; [20],-18.9%
same,inhibition,[1]; [21],-28.5%
same,inhibition,"[2]; BGB combo, at 5 µM",-12.4%
same,inhibition,[2]; at 0.5 µM,-14.6% (inactive)
same,inhibition,"[2]; cisplatin combo, at 5 µM",6.5%
same,inhibition,[2]; [22],-34.1%
same,inhibition,[2]; [23],5.82%
same,inhibition,"[2]; single agent, at 5 µM",1.32%
same,inhibition,"[3]; BGB IC20 combo, at 0.005 µM",-16.9%
same,inhibition,"[3]; BGB IC40 combo, at 0.005 µM",-7.68%
same,inhibition,"[3]; BGB IC40 combo, at 0.05 µM",-8.97%
same,inhibition,[3]; at 0.5 µM,-30.1% (inactive)
same,inhibition,"[3]; cisplatin combo, at 0.05 µM",-14.5%
same,inhibition,"[3]; cisplatin combo, at 0.5 µM",-45.8%
same,inhibition,"[3]; cisplatin combo, at 5 µM",-16.9%
same,inhibition,[3]; [24],-10%
same,inhibition,[4]; at 0.5 µM,-27.6% (inactive)
same,inhibition,[4]; [19],-29.7%
same,inhibition,[4]; [25],-55.5%
same,inhibition,[4]; [26],-22%
same,inhibition,[5]; at 0.5 µM,-12.2% (inactive)
same,inhibition,[5]; [27],-6.35%
same,inhibition,[5]; [28],4.3%
same,inhibition,[5]; [29],-15.5%
same,inhibition,[5]; [30],27.4%
same,inhibition,"[5]; single agent, at 5 µM",-13.3%
same,inhibition,[6]; at 0.5 µM,-55.8% (inactive)
same,inhibition,[6]; [31],-72.3%
same,inhibition,[6]; [32],-47%
same,inhibition,[7]; at 0.5 µM,-6.67% (inactive)
same,inhibition,[7]; [33],-7.96%
same,inhibition,[7]; [34],-6.22%
same,inhibition,[8]; at 0.5 µM,12.9% (inactive)
same,inhibition,[8]; [35],-30.1%
same,inhibition,[8]; [36],-23.2%
same,inhibition,[9]; at 0.5 µM,-19.8% (inactive)
same,inhibition,[9]; [25],-6.3%
same,inhibition,[9]; [26],1.58%
same,inhibition,[10]; at 0.5 µM,-6.35% (inactive)
same,inhibition,[10]; [37],-5.5%
same,inhibition,[10]; [38],-1.92%
same,inhibition,[10]; [39],-13.4%
same,inhibition,[10]; [40],-2.01%
same,inhibition,[11]; [41],22.6%
same,inhibition,[11]; at 0.5 µM,-5.39% (inactive)
same,inhibition,[11]; [42],17%
same,inhibition,[12]; at 0.5 µM,3.77% (inactive)
same,inhibition,[12]; [43],3.42%
same,inhibition,[12]; [44],8.86%
same,inhibition,[13]; at 0.5 µM,-7.12% (inactive)
same,inhibition,[13]; [45],-9.24%
same,inhibition,"[13]; cisplatin combination, at 5 µM",-35.5%
same,inhibition,[13]; [46],-29.6%
same,inhibition,"[13]; single agent, at 5 µM",14.3%
same,inhibition,[14]; at 0.5 µM,-13.8% (inactive)
same,inhibition,"[14]; cisplatin combo, at 5 µM",35.4%
same,inhibition,[14]; [47],-24.6%
same,inhibition,[14]; [25],-43.9%
same,inhibition,"[14]; single agent, at 5 µM",21.9%
same,inhibition,[15]; at 0.5 µM,19.6% (inactive)
same,inhibition,[15]; [22],-5.57%
same,inhibition,[15]; [23],31.1%
same,inhibition,"[15]; single agent, at 0.05 µM",-21.9%
same,inhibition,"[15]; single agent, at 5 µM",32.9%
Nc1nc(NC2CC2)c2ncn(C3C=CC(CO)C3)c2n1 (stereo unspecified),inhibition,[1]; [16],18.6% (inactive) and 9.78% (inactive)
same,inhibition,[1]; [17],-10.2% and -25.3%
same,inhibition,[1]; [18],-2.6% and -37.7%
same,inhibition,[1]; [19],-13.2% and -43.3%
same,inhibition,[1]; [20],0.791% and -12%
same,inhibition,[1]; [21],42.6% and 20.9%
same,inhibition,"[2]; BGB combo, at 5 µM",7.05% and 3.14%
same,inhibition,[2]; at 0.5 µM,-27.8% (inactive) and -12.2% (inactive)
same,inhibition,"[2]; cisplatin combo, at 5 µM",15.9% and 16.9%
same,inhibition,[2]; [22],-24.7% and -14%
same,inhibition,[2]; [23],-37.5% and -12%
same,inhibition,"[2]; single agent, at 5 µM",15.7% and 29.8%
same,inhibition,"[3]; BGB IC20 combo, at 0.005 µM",-32.2% and 1.07%
same,inhibition,"[3]; BGB IC40 combo, at 0.005 µM",-10% and -27%
same,inhibition,"[3]; BGB IC40 combo, at 0.05 µM",11.7% and 20.9%
same,inhibition,[3]; at 0.5 µM,-15.2% (inactive) and -19.6% (inactive)
same,inhibition,"[3]; cisplatin combo, at 0.05 µM",9.21% and 18%
same,inhibition,"[3]; cisplatin combo, at 0.5 µM",-8.32% and -16.8%
same,inhibition,"[3]; cisplatin combo, at 5 µM",-66.5% and -40.2%
same,inhibition,[3]; [24],-33.4% and -23.1%
same,inhibition,[4]; at 0.5 µM,-29.4% (inactive) and -14.1% (inactive)
same,inhibition,[4]; [19],-41.9% and -20.2%
same,inhibition,[4]; [25],-65.7% and -24.2%
same,inhibition,[4]; [26],10.3% and 37.7%
same,inhibition,[5]; at 0.5 µM,-22.4% (inactive) and -2.82% (inactive)
same,inhibition,[5]; [27],-29.8% and -5.83%
same,inhibition,[5]; [28],-10.5% and 18.8%
same,inhibition,[5]; [29],-25.7% and -8.4%
same,inhibition,[5]; [30],3.54% and 48.9%
same,inhibition,"[5]; single agent, at 5 µM",15.5% and 29.1%
same,inhibition,[6]; at 0.5 µM,-73.4% (inactive) and -21.7% (inactive)
same,inhibition,[6]; [31],-122% and -23.9%
same,inhibition,[6]; [32],-57% and -77.8%
same,inhibition,[7]; at 0.5 µM,-12.2% (inactive) and -6.69% (inactive)
same,inhibition,[7]; [33],-5.41% and -19.4%
same,inhibition,[7]; [34],-23.6% and 5.04%
same,inhibition,[8]; at 0.5 µM,-7.07% (inactive) and -1.31% (inactive)
same,inhibition,[8]; [35],-16.1% and -7.54%
same,inhibition,[8]; [36],-20.7% and -16.3%
same,inhibition,[9]; at 0.5 µM,-0.03% (inactive) and -16.7% (inactive)
same,inhibition,[9]; [25],2.24% and -15.7%
same,inhibition,[9]; [26],-15.7% and 24.3%
same,inhibition,[10]; at 0.5 µM,0.7% (inactive) and -5.22% (inactive)
same,inhibition,[10]; [37],5.51% and -4.19%
same,inhibition,[10]; [38],23.6% and 15.9%
same,inhibition,[10]; [39],-6.39% and -11.5%
same,inhibition,[10]; [40],25.3% and 12.2%
same,inhibition,[11]; [41],21.9% and 44.1%
same,inhibition,[11]; at 0.5 µM,-6.63% (inactive) and -4.62% (inactive)
same,inhibition,[11]; [42],36% and 67.6%
same,inhibition,[12]; at 0.5 µM,-19.5% (inactive) and 11.5% (inactive)
same,inhibition,[12]; [43],-10.8% and 10%
same,inhibition,[12]; [44],-38.1% and 8.23%
same,inhibition,[13]; at 0.5 µM,-4.33% (inactive) and -11.9% (inactive)
same,inhibition,[13]; [45],6.28% and -30.6%
same,inhibition,"[13]; cisplatin combination, at 5 µM",27.2% and 36.5%
same,inhibition,[13]; [46],4.8% and -24.4%
same,inhibition,"[13]; single agent, at 5 µM",29.7% and 30.5%
same,inhibition,[14]; at 0.5 µM,-22.8% (inactive) and -12.3% (inactive)
same,inhibition,"[14]; cisplatin combo, at 5 µM",15.1% and 15.7%
same,inhibition,[14]; [47],-23.6%
same,inhibition,[14]; [25],-50.2% and -0.496%
same,inhibition,"[14]; single agent, at 5 µM",16.3% and 21.5%
same,inhibition,[15]; at 0.5 µM,-22.4% (inactive) and -10.8% (inactive)
same,inhibition,[15]; [22],-35.1% and -4.57%
same,inhibition,[15]; [23],-18.6% and -15.8%
same,inhibition,"[15]; single agent, at 0.05 µM",-49.6% and -25.5%
same,inhibition,"[15]; single agent, at 5 µM",-7.83% and 23.5%
